± gives the standard deviation of the averaged measurements.
What was measured:
DLD1 [1] = assay: cell viability (CellTiter-Glo) relative to plate median (fraction of plate median); higher = more viable cells; settings: 5 µM; treatment time 24 h; reporter: 7TFP
How it was run: (§1)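 Each entry is a luminescence signal normalised to the plate median, averaged over independent replicates. The replicate count was two, and the cells were colorectal cancer lines with stable lentiviral TCF/Wnt firefly luciferase reporters exposed to library compounds at a final 5 µM for 24 h. Firefly luciferase and CellTiterGlo were measured on parallel plates.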

HCT116 = assay: as above; settings: 5 µM; treatment time 24 h; reporter: TCF4/Wnt
How it was run: as §1

SW480 [2] = assay: as above; settings: 5 µM; treatment time 24 h; reporter: 7TFP
How it was run: as §1

DLD1 [3] = assay: TCF/Wnt firefly luciferase reporter signal relative to plate median (fraction of plate median); higher = higher Wnt reporter signal; settings: 5 µM; treatment time 24 h; reporter: 7TFP
How it was run: as §1

SW480 [4] = assay: as above; settings: 5 µM; treatment time 24 h; reporter: 7TFP
How it was run: as §1

Row | Compound | cell viability (DLD1 [1]) | cell viability (HCT116) | cell viability (SW480 [2]) | TCF/Wnt firefly luciferase reporter signal (DLD1 [3]) | TCF/Wnt firefly luciferase reporter signal (SW480 [4])
1 | CC(CN(C)C)CN1c2ccccc2Sc2ccccc21 (stereo not given) | 1 ± 0.12 | 1.02 ± 0.065 | 1.06 ± 0.057 | 0.997 ± 0.15 | 1.08 ± 0.071
2 | O=C(Cc1ccccc1)NO | 1.03 ± 0.028 | 0.878 ± 0.13 | 1 ± 0.027 | 0.789 ± 0.064 | 0.869 ± 0.014
3 | CC(=O)N[C@@H](Cc1c[nH]c2ccccc12)C(=O)O | 0.953 ± 0.0014 | 0.955 ± 0.093 | 0.985 ± 0.021 | 0.905 ± 0.1 | 0.961 ± 0.016
4 | O=C(CNC(=O)c1ccc(Cl)cc1)NO | 0.978 ± 0.025 | 1 ± 0.041 | 0.931 ± 0.026 | 1.03 ± 0.048 | 1.13 ± 0.028
5 | Cc1cc(O)c(C=O)c2c1C(=O)Oc1c(C)c(O)c3c(c1O2)C(O)OC3=O (stereo not given) | 0.975 ± 0.092 | 1.11 | 0.988 ± 0.017 | 1.04 ± 0.068 | 1.02 ± 0.036
6 | C=CC(C1=CC(=O)C(OC)=CC1=O)c1ccccc1 (stereo not given) | 0.983 ± 0.0014 | 1.05 ± 0.042 | 1.03 ± 0.021 | 0.985 ± 0.079 | 1.01 ± 0.054
7 | Nc1ccc(S(=O)(=O)Nc2cnc3ccccc3n2)cc1 | 0.996 ± 0.02 | 1.07 ± 0.028 | 1 ± 0.08 | 1.11 ± 0.085 | 1.045 ± 0.0071
8 | COc1ccc(C2CNC(=O)C2)cc1OC1CCCC1 (stereo not given) | 0.992 ± 0.011 | 0.989 ± 0.059 | 0.968 ± 0.0099 | 1.04 ± 0.18 | 1.06 ± 0.021
9 | COc1ccc2c(c1)OCC(Cc1ccc(OC)c(O)c1)C2=O (stereo not given) | 0.937 ± 0.0099 | 0.847 ± 0.043 | 1.09 ± 0.035 | 0.707 ± 0.13 | 0.883 ± 0.047
10 | CC(=O)OCC(=O)[C@@]12OC3(CCCC3)O[C@@H]1C[C@H]1[C@@H]3CCC4=CC(=O)C=C[C@]4(C)[C@@]3(F)[C@@H](O)C[C@@]12C | 0.985 ± 0.021 | 0.896 ± 0.16 | 0.965 ± 0.023 | 0.82 ± 0.093 | 0.771 ± 0.28
11 | O=C(/C=C/c1ccccc1)c1ccc(O)cc1O | 1 ± 0.025 | 0.984 ± 0.0071 | 0.99 ± 0.028 | 1.12 ± 0.071 | 1.07 ± 0.014
12 | CN1CCC(=C2c3ccccc3CC(=O)c3sccc32)CC1 | 0.988 ± 0.046 | 1.04 ± 0.083 | 0.988 ± 0.017 | 0.956 ± 0.021 | 0.934 ± 0.042
13 | CCCCCCCCCCCCCCCCOP(=O)([O-])OCC[N+](C)(C)C | 1.04 ± 0.035 | 0.984 ± 0.0099 | 0.969 ± 0.035 | 1.07 ± 0.16 | 1.04 ± 0.05
14 | CCCCCCCCCCCCCCCC(=O)OC[C@@H](NC(=O)C(Cl)Cl)[C@H](O)c1ccc([N+](=O)[O-])cc1 | 0.96 ± 0.0042 | 0.996 ± 0.02 | 1.01 | 0.971 ± 0.028 | 1.02 ± 0.052
15 | CC(=O)O[C@@H]1CC2C(C)(C)[C@H](O)C=C[C@]2(C)C2CC[C@@]3(C)[C@H](c4ccoc4)OC(=O)C4OC43[C@@]21C (stereo not given in full) | 1.05 ± 0.064 | 1.08 ± 0.092 | 1.06 ± 0.028 | 0.97 ± 0.042 | 0.926 ± 0.1
16 | C=C[C@]1(C)C=C2C(=O)[C@@]3(O)OC(=O)[C@@]4(CCCC(C)(C)[C@H]34)[C@@]2(O)CC1 [Sphaeropsidin A] | 0.898 ± 0.16 | 0.973 ± 0.067 | 0.952 ± 0.015 | 0.938 ± 0.086 | 1.05 ± 0.19
17 | CC(C(=O)O)c1ccc2c(c1)[nH]c1ccc(Cl)cc12 (stereo not given) | 1.02 ± 0.063 | 1.03 ± 0.061 | 0.968 ± 0.0071 | 1.04 ± 0.042 | 1.09 ± 0.021
18 | C[C@]12CCC(=O)C=C1CC[C@@H]1[C@@H]2[C@@H](O)C[C@@]2(C)[C@H]1CC[C@]2(O)C(=O)COP(=O)(O)O | 0.949 ± 0.0099 | 0.974 ± 0.065 | 0.969 ± 0.03 | 1.01 ± 0.025 | 1.07 ± 0.014
19 | C[C@H]1COC2=C1C(=O)C(=O)c1c2ccc2c1CCCC2(C)C | 1.15 ± 0.2 | 1.12 ± 0.042 | 1.08 ± 0.014 | 1.05 ± 0.096 | 0.906 ± 0.12
20 | O=c1ccc2cc(O)c(O)cc2o1 | 1.03 ± 0.19 | 1.13 ± 0.028 | 1.04 ± 0.014 | 0.994 ± 0.066 | 0.893 ± 0.015
21 | C=C1C(=O)O[C@H]2[C@H]1CC/C(C)=C/CC[C@@]1(C)O[C@@H]21 | 0.84 ± 0.12 | 0.998 ± 0.017 | 0.886 ± 0.044 | 0.825 ± 0.096 | 0.836 ± 0.049
22 | COc1cc(OC)c2c(=O)c(O)c(-c3ccc(OC)c(OC)c3)oc2c1 | 0.981 ± 0.055 | 1 ± 0.024 | 1.01 ± 0.021 | 0.899 ± 0.1 | 0.887 ± 0.17
23 | O=C(O)CCCCCCCCCCCC[C@@H]1C=CCC1 | 1 ± 0.055 | 1.03 ± 0.058 | 0.966 ± 0.1 | 1.15 ± 0.014 | 1 ± 0.096
24 | COc1ccc(-c2cc(=O)c3c(O)cc(O[C@@H]4O[C@H](CO[C@@H]5O[C@@H](C)[C@H](O)[C@@H](O)[C@H]5O)[C@@H](O)[C@H](O)[C@H]4O)cc3o2)cc1O | 0.999 ± 0.03 | 1.06 ± 0.12 | 0.96 ± 0.013 | 1.06 ± 0.13 | 1.04 ± 0.021
25 | CC(C)CCC[C@@H](C)C1CC[C@H]2[C@@H]3CCC4CC(=O)CC[C@]4(C)[C@H]3CC[C@]12C (stereo not given in full) | 0.999 ± 0.016 | 1.01 ± 0.031 | 1.02 ± 0.021 | 0.955 ± 0.045 | 0.97 ± 0.071
26 | COC(=O)c1c(OC)cc2c(c1C)Oc1c(Cl)c(O)c(Cl)c(C)c1C(=O)O2 | 1.02 ± 0.036 | 1.04 ± 0.014 | 0.99 ± 0.0042 | 1.05 ± 0.085 | 0.954 ± 0.028
27 | C=C[C@@]1(C)CC(=O)[C@]2(O)[C@@]3(C)[C@@H](O)CCC(C)(C)[C@@H]3[C@H](O)[C@H](OC(C)=O)[C@@]2(C)O1 | 1.09 ± 0.099 | 0.942 ± 0.069 | 1.12 ± 0.021 | 1.23 ± 0.05 | 1.14 ± 0.099
28 | COc1ccc(-c2cc(=O)c3c(O)c(OC)c(OC)c(OC)c3o2)cc1 | 1.01 ± 0.032 | 1.04 ± 0.072 | 1.02 ± 0.055 | 0.953 ± 0.062 | 1.01 ± 0.021
29 | Cc1cc(O)c2c3c(ccc2c1)C(=O)c1c(O)cccc1C3=O [Tetrangulol] | 1.02 ± 0.065 | 0.985 ± 0.018 | 0.972 ± 0.015 | 0.978 ± 0.023 | 0.974 ± 0.035
30 | CN(C)CCC=C1c2ccccc2CCc2ccccc21 | 0.958 ± 0.036 | 0.997 ± 0.047 | 0.989 ± 0.016 | 0.952 ± 0.061 | 0.963 ± 0.046

Reference: the supplement of paper PMC6522484
